Pf growth 48h = Primary qHTS for delayed death inhibitors of the malarial parasite plastid, 48 hour incubation; P. falciparum luciferase growth in erythrocytes, 48 h; Potency, µM (top dose mostly 28.7 µM), inactives show at the top dose activity change, negative = inhibition, usual class: inhibitors; 310,000 compounds, 5.9% hits; AID 504832, 2011; note: potency is the fitted concentration of half-maximal effect; % is set by controls: 0 for no effect and ±100 for the full control effect
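Read-out is firefly luciferase luminescence from an integrated reporter in P. falciparum, so falling signal marks reduced parasite growth. Infected erythrocytes were at 2% hematocrit and 0.1% parasitemia (final) in Albumax-supplemented RPMI 1640.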
Cycloheximide cs = Cycloheximide Counterscreen for Small Molecule Inhibitors of Shiga Toxin; cell reporter, cycloheximide protein synthesis inhibition counterscreen; max response, %; 300,000 compounds, 12% hits; AID 2314, 2010; in the data active = max response mostly above about 13%, no sharp cut-off; inactive = mostly below about 14%; note: read at 38.3 µM for the half of the compounds with a filed dose; 0% is about no effect
Shiga inhibitor = A qHTS for Small Molecule Inhibitors of Shiga Toxin | 290,000 compounds, 9.2% hits | AID 2315, 2010 | inhibition, % at 38.7 µM | Vero cells, Shiga toxin protein synthesis inhibition reporter; in the data active = inhibition mostly above about 28%, no sharp cut-off; inactive = mostly below about 43%; note: 0% is about no effect
Pf growth 96h = Primary qHTS for delayed death inhibitors of the malarial parasite plastid, 96 hour incubation | P. falciparum luciferase reporter growth, 96 h | Potency, µM (top dose mostly 28.7 µM), without a hit: top-dose activity change, negative = inhibition, hits mostly inhibitors | 320,000 compounds, 6.9% hits; note: potency is the fitted concentration of half-maximal effect; % is set by controls: 0 for no effect and ±100 for the full control effect
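Cell-based qHTS: luciferase-tagged P. falciparum in erythrocytes (2% hematocrit, 0.05% parasitemia final) incubated with compounds for 96 hours, 37 C, 5% CO2; luciferase detection reagent then added and luminescence measured.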
An asterisk follows results filed as active. This is a sample that favours compounds with a hit; in the whole collection about 21% have one here. Unless noted, calls come from the whole dose curve; as a rule, active = well fitted inhibition curve with a large enough effect; inconclusive = small, poorly fitted or top-dose-only effect, or another doubt; inactive = no such curve, though single readings can be large or run the other way.

Screening O=C(N1CCOCC1)N1CCN(Cc2ccccc2)CC1 returned Pf growth 48h 16%, Cycloheximide cs -4, Shiga inhibitor 13 and Pf growth 96h 1.7µM*.
CN(C)/C=C/C(=O)c1ccn(S(=O)(=O)c2ccccc2)c1 was read as Pf growth 48h inconclusive, Cycloheximide cs -3, Shiga inhibitor 2 and Pf growth 96h inconclusive.
O=C1NC(=O)N(Cc2ccco2)C(=O)/C1=C/c1cccn1CCOc1ccccc1Cl was read as Pf growth 48h 23%, Cycloheximide cs 23*, Shiga inhibitor 70* and Pf growth 96h -29%.
O=C(/C=C/c1ccccc1)NC(=O)c1ccccc1O was read as Pf growth 48h 1.3µM*, Cycloheximide cs 28*, Shiga inhibitor 51* and Pf growth 96h 1.7µM*.
COc1ccc(N2CCN(C(=O)c3cc(=O)c4ccc(C)cc4o3)CC2)cc1 was read as Pf growth 48h -1%, Cycloheximide cs 4, Shiga inhibitor -4 and Pf growth 96h inconclusive.
Screening CCN(CC(=O)Nc1ccc2c(c1)OCCO2)Cc1cc(=O)oc2c(C)c(C)ccc12 returned Pf growth 48h inconclusive, Cycloheximide cs 9.1*, Shiga inhibitor -4 and Pf growth 96h 1%.
For COc1ccc(CN(C)C(=O)/C=C/c2ccc(S(=O)(=O)N3CCCCCC3)cc2)cc1 the results were Pf growth 48h 9.3µM* and Pf growth 96h 13µM*.
For OC[C@@H]1[C@@H](c2ccc(F)cc2)C(c2ccc(F)cc2)=NN1c1ccccc1 the results were Cycloheximide cs 0 and Shiga inhibitor inactive.
`O=C(Cn1nnc2ccccc21)c1cccc([N+](=O)[O-])c1` gave Pf growth 48h 5%, Cycloheximide cs 3, Shiga inhibitor 6 and Pf growth 96h inconclusive.
`Cc1ccccc1NC(=O)c1sc2nc(N3CCOCC3)c3c(c2c1N)CCCC3` gave Pf growth 48h inconclusive, Cycloheximide cs 19*, Shiga inhibitor 22 and Pf growth 96h inconclusive.
For Oc1c(N=NC(=S)Nc2ccccc2F)c2ccccc2n1Cc1ccc(Cl)cc1 the results were Pf growth 48h 2.3µM*, Cycloheximide cs -2, Shiga inhibitor 1 and Pf growth 96h 71%.
Screening C=CCNc1nc(-c2cccs2)c(CC(=O)O)s1 returned Pf growth 48h 1%, Cycloheximide cs -2, Shiga inhibitor -1 and Pf growth 96h -6%.
`O=C(/C=C/c1ccccc1)NC(=S)Nc1ccccc1` gave Pf growth 48h 18%, Cycloheximide cs 25* and Pf growth 96h 3%.
Screening Cc1c(C(=O)NCCc2ccc(S(N)(=O)=O)cc2)cccc1[N+](=O)[O-] returned Pf growth 48h -4%, Cycloheximide cs -3, Shiga inhibitor -4 and Pf growth 96h -5%.
For O=C(Nc1ccc(Br)cc1)c1ccc(F)c(S(=O)(=O)NC2CCCCCC2)c1 the results were Cycloheximide cs 5 and Shiga inhibitor 10.
Screening C#CCn1c(=NC(=O)c2ccc(S(=O)(=O)N3CCc4ccccc4C3)cc2)sc2cc(S(N)(=O)=O)ccc21 returned Pf growth 48h inconclusive, Cycloheximide cs -8, Shiga inhibitor -17 and Pf growth 96h 5.2µM*.
For CCCN1CN(Cc2ccco2)c2nc3ccccc3n2C1 the results were Pf growth 48h 8%, Cycloheximide cs 36*, Shiga inhibitor 49 and Pf growth 96h 66%.
`COc1ccc(/C=N/NC(=O)c2ccc(COc3cccc4cccnc34)cc2)cc1OC` gave Pf growth 48h 0%, Cycloheximide cs -1, Shiga inhibitor 27 and Pf growth 96h inconclusive.
For C/C=N\NC(=O)CNC(=O)CNC(=O)c1ccccc1 the results were Pf growth 48h -9%, Cycloheximide cs -2, Shiga inhibitor -5 and Pf growth 96h 37%.
For O=C(Nc1ccccc1)Nc1sccc1-c1nc2ccccc2s1 the results were Pf growth 48h inconclusive, Cycloheximide cs 17, Shiga inhibitor 63* and Pf growth 96h inconclusive.
For COc1ccc(OCCn2c(NC(=O)c3ccco3)nc3ccccc32)cc1 the results were Pf growth 48h inconclusive, Cycloheximide cs 20*, Shiga inhibitor 68 and Pf growth 96h -33%.
Screening c1coc(CN2CNc3nc4ccccc4n3C2)c1 returned Pf growth 48h -1%, Cycloheximide cs -2, Shiga inhibitor 4 and Pf growth 96h -3%.
Screening CCOC(=O)c1snc(C(=O)NC2CCCCC2)c1N returned Pf growth 48h 90%, Cycloheximide cs 24* and Shiga inhibitor 161*.
For COc1ccc(S(=O)(=O)N2CCCc3ccccc32)cc1OC the results were Pf growth 48h 12µM*, Cycloheximide cs 33*, Shiga inhibitor 55* and Pf growth 96h 57%.

Source: PubChem (National Center for Advancing Translational Sciences (NCATS))
